In the library only some 4.1% were active in any assay of this set; here they are far more common.
FBA Mtb inh = inhibits M. tuberculosis FBA enzyme; AID 588726; purified M. tuberculosis FBA, fluorescence read-out; P9WQA3; 360,000 compounds, 2.3% hits; inhibition, % at 1 µM; in the data active = inhibition above about 27%
Mtb UGM inh = blocks M. tuberculosis UGM enzyme | P9WIQ1 | purified UGM, fluorescence polarization probe displacement | inhibition, % at 10 µM | 320,000 compounds, 0.06% hits | AID 504406; in the data active = inhibition above about 10%, passing the limit was not always enough
RecA splice inh = inhibitors of M. tuberculosis RecA intein splicing. P9WHJ3. inhibition, % (no concentration beside the values). 290,000 compounds, 0.75% hits. cell-free RecA intein splicing, fluorescence; in the data active = inhibition above about 30%
Target sequence (P9WHJ3 whole entry, looked up, canonical isoform): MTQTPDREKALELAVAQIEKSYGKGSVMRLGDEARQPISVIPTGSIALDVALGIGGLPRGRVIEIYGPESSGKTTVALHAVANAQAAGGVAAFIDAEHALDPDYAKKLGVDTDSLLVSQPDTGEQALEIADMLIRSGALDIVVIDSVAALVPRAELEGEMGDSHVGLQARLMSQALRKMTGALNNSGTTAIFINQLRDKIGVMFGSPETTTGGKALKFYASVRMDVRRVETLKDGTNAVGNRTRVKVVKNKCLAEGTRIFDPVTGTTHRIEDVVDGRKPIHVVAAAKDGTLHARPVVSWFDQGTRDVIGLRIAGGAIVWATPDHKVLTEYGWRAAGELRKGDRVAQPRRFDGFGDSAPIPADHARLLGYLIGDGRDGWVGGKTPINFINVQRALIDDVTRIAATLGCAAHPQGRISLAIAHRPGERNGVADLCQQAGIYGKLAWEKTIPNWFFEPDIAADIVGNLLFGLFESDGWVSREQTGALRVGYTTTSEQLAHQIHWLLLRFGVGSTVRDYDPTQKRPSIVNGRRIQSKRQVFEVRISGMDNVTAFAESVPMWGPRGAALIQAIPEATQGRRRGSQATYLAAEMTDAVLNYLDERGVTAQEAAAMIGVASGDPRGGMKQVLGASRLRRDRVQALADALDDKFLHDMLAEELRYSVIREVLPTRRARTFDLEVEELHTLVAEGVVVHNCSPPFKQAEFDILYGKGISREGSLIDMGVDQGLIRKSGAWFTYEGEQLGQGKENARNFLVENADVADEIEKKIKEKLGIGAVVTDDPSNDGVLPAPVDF
Rv3671c inh = inhibitors of M. tuberculosis serine protease Rv3671c; P9WHR9; inhibition, % at 5.96 µM; 320,000 compounds, 0.048% hits; AID 2606; in the data active = inhibition above about 38%;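 also: extracellular domain of Rv3671c used as enzyme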
Vc quorum ag-1 = inducers of Vibrio cholerae quorum light production without autoinducers | AID 588436 | activation, % at 18.7 µM | 350,000 compounds, 0.16% hits | V. cholerae BH1578 lux reporter, luminescence, 6 h; in the data active = activation mostly above about 9.7%, no sharp cut-off
GDH-TPI counter = counter-screen for M. tuberculosis FBA inhibitors: GDH-TPI coupled enzymes; GDH-TPI coupled enzyme counterscreen, NADH absorbance; inhibition, % at 4.8 µM; 360,000 compounds, 1.2% hits; in the data active = inhibition above about 30%
Vc quorum ag-2 = inducers of V. cholerae quorum light production without autoinducers; shares compounds with Vc quorum ag-1; V. cholerae BH1578 lux reporter, luminescence, 6 h; activation, % at 50 µM; 620 tested, under 10 active; AID 602243; call rule not given here
HeLa tox = kills HeLa cells within 24 hours. activity change, negative = cytotoxicity, % at 35 µM. 25 tested, under 10 active. shares compounds with Vc quorum ag-1. HeLa viability, CellTiter-Glo ATP luminescence;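 active = signal drop with fitted half-maximal concentration at or below twice the highest valid dose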
Hits are given with their value.

`CCCCOCC(O)CN1CCN(C(C)=O)CC1` (configuration not stated) gave FBA Mtb inh inactive, Mtb UGM inh inactive, RecA splice inh inactive, Rv3671c inh inactive, Vc quorum ag-1 inactive, GDH-TPI counter inactive and Vc quorum ag-2 inactive.
O=C(/C=C/c1ccc(OCCCF)cc1)NCc1ccc(Cl)cc1 was read as FBA Mtb inh inactive, Mtb UGM inh inactive, RecA splice inh inactive, Rv3671c inh inactive, Vc quorum ag-1 39, GDH-TPI counter inactive and Vc quorum ag-2 inactive.
Screening Cc1cc(C)n2ncc(C(=O)NCc3ccccc3)c2n1 returned FBA Mtb inh inactive, Mtb UGM inh inactive, RecA splice inh inactive, Rv3671c inh inactive, Vc quorum ag-1 inactive and GDH-TPI counter inactive.
For Cc1nnc2c3ccccc3c(-c3ccc(O)cc3)nn12 the results were FBA Mtb inh inactive, Mtb UGM inh inactive, RecA splice inh inactive, Rv3671c inh inactive, Vc quorum ag-1 83.9, GDH-TPI counter inactive and Vc quorum ag-2 inactive.
Screening COc1ccc(/C(N)=N/OC(=O)Cc2ccccc2OC)cc1 returned FBA Mtb inh inactive, Mtb UGM inh inactive, RecA splice inh inactive, Rv3671c inh inactive, Vc quorum ag-1 inactive, GDH-TPI counter inactive and Vc quorum ag-2 inactive.
`Cc1ccc(OCCNC(=O)c2cccc(C)c2)cc1` gave FBA Mtb inh inactive, Mtb UGM inh inactive, RecA splice inh inactive, Rv3671c inh inactive, Vc quorum ag-1 active, GDH-TPI counter inactive, Vc quorum ag-2 inactive and HeLa tox inactive.
Cc1cc(=O)oc2c(C)c(OC(C)C(=O)NCCCn3ccnc3)ccc12 (configuration not stated) was read as FBA Mtb inh inactive, Mtb UGM inh inactive, RecA splice inh inactive, Rv3671c inh inactive, Vc quorum ag-1 inactive and GDH-TPI counter inactive.
For COc1ccc(CNC(=O)c2ccc(Cl)c(S(=O)(=O)N3CCOCC3)c2)cc1OC the results were FBA Mtb inh inactive, Mtb UGM inh inactive, Rv3671c inh inactive, Vc quorum ag-1 57.1, GDH-TPI counter inactive and Vc quorum ag-2 inactive.
For O=C(NCCOc1ccc(Cl)cc1)c1ccco1 the results were FBA Mtb inh inactive, Mtb UGM inh inactive, RecA splice inh inactive, Rv3671c inh inactive, Vc quorum ag-1 425, GDH-TPI counter inactive and Vc quorum ag-2 inactive.
Screening COc1ccccc1NC(=O)COC(=O)c1cc2c(s1)CCC2 returned FBA Mtb inh inactive, GDH-TPI counter inactive, Vc quorum ag-2 inactive and HeLa tox inactive.
COc1ccc(OC)c(NC(=O)COC(=O)c2cc3c(s2)CCC3)c1 was read as FBA Mtb inh inactive, Mtb UGM inh inactive, RecA splice inh inactive, Rv3671c inh inactive, Vc quorum ag-1 inactive, GDH-TPI counter inactive and Vc quorum ag-2 inactive.
Screening COc1ccc(C(=O)COC(=O)CNC(=O)c2ccc(Cl)cc2Cl)c(OC)c1 returned FBA Mtb inh inactive, Mtb UGM inh inactive, RecA splice inh inactive, Rv3671c inh inactive, Vc quorum ag-1 inactive, GDH-TPI counter inactive and Vc quorum ag-2 inactive.
For O=c1c2cc(Br)ccc2nc(-c2cccc(C(F)(F)F)c2)n1O the results were FBA Mtb inh inactive, Mtb UGM inh inactive, RecA splice inh inactive, Rv3671c inh inactive, Vc quorum ag-1 17.9, GDH-TPI counter inactive and Vc quorum ag-2 inactive.
Screening Cc1ccc(OCCNC(=O)c2ccco2)cc1C returned FBA Mtb inh inactive, Mtb UGM inh inactive, RecA splice inh inactive, Rv3671c inh inactive, Vc quorum ag-1 active, GDH-TPI counter inactive and Vc quorum ag-2 inactive.
CCOC(=O)N1CCN(C(=O)c2oc3ccc(S(=O)(=O)N(CC)CC)cc3c2C)CC1 was read as FBA Mtb inh inactive, Mtb UGM inh inactive, RecA splice inh inactive, Rv3671c inh inactive, Vc quorum ag-1 inactive and GDH-TPI counter inactive.
COc1ccccc1CCN1CCCC(CN(C)C(=O)c2ccco2)C1 (configuration not stated) was read as FBA Mtb inh inactive, Mtb UGM inh inactive, RecA splice inh inactive, Rv3671c inh inactive, Vc quorum ag-1 inactive, GDH-TPI counter inactive and Vc quorum ag-2 inactive.
Screening O=C1CC(c2ccccc2)CC(O)=C1C=NC1CCCCC1 (configuration not stated) returned FBA Mtb inh inactive, Mtb UGM inh inactive, RecA splice inh inactive, Rv3671c inh inactive, Vc quorum ag-1 inactive and GDH-TPI counter inactive.
O=C(NCc1cccnc1)c1csc([C@H]2C[C@H](O)[C@@H](CO)O2)n1 was read as FBA Mtb inh inactive, Vc quorum ag-1 inactive and GDH-TPI counter inactive.
Screening CCc1ccc(OCCNC(=O)c2ccco2)cc1 returned FBA Mtb inh inactive, Mtb UGM inh inactive, RecA splice inh inactive, Rv3671c inh inactive, GDH-TPI counter inactive and Vc quorum ag-2 inactive.
Screening O=[N+]([O-])c1ccc(O)c(C2CCCCC2)c1 returned FBA Mtb inh inactive, Vc quorum ag-1 inactive and GDH-TPI counter inactive.
Cc1cc(C)c(C(O)c2ncc(-c3ccccc3C)[nH]2)c(C)c1 (configuration not stated) was read as FBA Mtb inh inactive, Vc quorum ag-1 inactive and GDH-TPI counter inactive.
Screening COc1cc(OC)cc(C(=O)Nc2ccc(N(C)C)c3ccccc23)c1 returned FBA Mtb inh inactive, Mtb UGM inh inactive, RecA splice inh inactive, Rv3671c inh inactive, Vc quorum ag-1 inactive and GDH-TPI counter inactive.
`Cc1nn(-c2ccccc2)c2sc(C(=O)O)cc12` gave FBA Mtb inh inactive, Mtb UGM inh inactive, RecA splice inh inactive, Rv3671c inh inactive, Vc quorum ag-1 inactive and GDH-TPI counter inactive.
CCN(CC(=O)Nc1ccc2c(c1)OCCO2)C(=O)C(C)Oc1ccc(F)cc1 (configuration not stated) was read as FBA Mtb inh inactive, Vc quorum ag-1 inactive and GDH-TPI counter inactive.
Screening COc1cc2c(cc1OC)-c1cc(N3CCCc4ccccc43)nc(=O)n1CC2 returned FBA Mtb inh inactive, Mtb UGM inh inactive, RecA splice inh inactive, Rv3671c inh inactive, Vc quorum ag-1 inactive and GDH-TPI counter inactive.
Screening Cc1cc(C)n2nc(C(=O)Nc3ccn(Cc4ccccc4C)n3)cc2n1 returned FBA Mtb inh inactive, Mtb UGM inh inactive, RecA splice inh inactive, Rv3671c inh inactive, Vc quorum ag-1 inactive and GDH-TPI counter inactive.
Screening COCc1ccc(C(=O)N2CCCC(Nc3ccc4c(c3)OCCO4)C2)o1 (configuration not stated) returned FBA Mtb inh inactive, Mtb UGM inh inactive, RecA splice inh inactive, Rv3671c inh inactive, Vc quorum ag-1 inactive and GDH-TPI counter inactive.
Screening CCN1C(=O)C(=Cc2cccc(OC)c2Oc2ccc([N+](=O)[O-])cc2[N+](=O)[O-])SC1=S returned FBA Mtb inh inactive, Mtb UGM inh inactive, RecA splice inh inactive, Rv3671c inh inactive, Vc quorum ag-1 inactive and GDH-TPI counter inactive.
For Cc1ccc(CCC(=O)Nc2ccc([N+](=O)[O-])cc2)o1 the results were FBA Mtb inh inactive, Mtb UGM inh inactive, RecA splice inh inactive, Rv3671c inh inactive, Vc quorum ag-1 inactive and GDH-TPI counter inactive.
For CCOCCn1ccc2c(OCC(=O)Nc3ccccc3OC)cccc2c1=O the results were FBA Mtb inh inactive, Mtb UGM inh inactive, RecA splice inh inactive, Rv3671c inh inactive, Vc quorum ag-1 inactive and GDH-TPI counter inactive.
For O=C(NCc1ccccn1)c1ccc(CS(=O)(=O)Cc2ccc(Cl)cc2)o1 the results were FBA Mtb inh inactive, Mtb UGM inh inactive, RecA splice inh inactive, Rv3671c inh inactive, Vc quorum ag-1 15, GDH-TPI counter inactive and Vc quorum ag-2 inactive.
